# Results taken from the supplement of paper PMC6555819.
# Tests used:
# Assay in all cases: PBM binding z-score (relative to random genomic background probes); higher = stronger binding; sequences stand for … in GC…GCGATTGACAGCGTAGAATGAAGG
# [1] = test system: FXR:RXRa (NR concentration 270 nM, RXRa partner concentration 90 nM)
# Method in brief: (§1)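 Binding buffer was PBS pH 7.4 with 2% milk, 0.02% Triton X-100, 1 mM DTT, 0.2 mg/mL BSA and 0.4 mg/ml salmon testes DNA. In it, ligand-free nuclear receptor dimers were incubated 1 h on custom Agilent 4×180K protein-binding microarrays carrying double-stranded probes. Antibodies against each partner (one per run) detected binding, and z-scores were calculated against random background probes after regression normalization of scanned fluorescence.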
# [2] = test system: LXRa:RXRa (NR concentration 270 nM, RXRa partner concentration 90 nM)
# Method in brief: as §1
# [3] = test system: LXRa homodimer (NR concentration 270 nM)
# Method in brief: as §1
# [4] = test system: LXRb:RXRa (NR concentration 270 nM, RXRa partner concentration 90 nM)
# Method in brief: as §1
# [5] = test system: LXRb homodimer (NR concentration 270 nM)
# Method in brief: as §1
# [6] = test system: PPARa:RXRa (NR concentration 270 nM, RXRa partner concentration 90 nM)
# Method in brief: as §1
# [7] = test system: PPARg:RXRa (NR concentration 180 nM, RXRa partner concentration 90 nM)
# Method in brief: as §1
# [8] = test system: PPARg:RXRa 270nM:90nM, anti-RXR (NR concentration 270 nM, RXRa partner concentration 90 nM)
# Method in brief: as §1
# [9] = test system: PPARg:RXRa 30nM:10nM, anti-RXR (NR concentration 30 nM, RXRa partner concentration 10 nM)
# Method in brief: as §1
# [10] = test system: PPARg:RXRa 90nM:30nM, anti-RXR (NR concentration 90 nM, RXRa partner concentration 30 nM)
# Method in brief: as §1
# [11] = test system: PPARg:RXRa DBDmut IVT, anti-RXR (DBD mutation: RXRa K156A/R161A, NR concentration 270 nM, RXRa partner concentration 90 nM)
# Method in brief: as §1
# [12] = test system: PPARg:RXRa IVT, anti-PPARg (NR concentration 270 nM, RXRa partner concentration 90 nM)
# Method in brief: as §1
# [13] = test system: PPARg DBDmut:RXRa IVT, anti-PPARg (DBD mutation: PPARg1 K132A/R137A, NR concentration 270 nM, RXRa partner concentration 90 nM)
# Method in brief: as §1
# [14] = test system: PPARg DBDmut IVT, anti-PPARg (DBD mutation: PPARg1 K132A/R137A, NR concentration 270 nM)
# Method in brief: as §1
# [15] = test system: PPARg homodimer (NR concentration 180 nM)
# Method in brief: as §1
# [16] = test system: PXR homodimer (NR concentration 270 nM)
# Method in brief: as §1
# [17] = test system: RARa:RXR (NR concentration 270 nM, RXRa partner concentration 90 nM)
# Method in brief: as §1
# [18] = test system: RARa homodimer (NR concentration 270 nM)
# Method in brief: as §1
# [19] = test system: RARb:RXRa (NR concentration 270 nM, RXRa partner concentration 90 nM)
# Method in brief: as §1
# [20] = test system: PXR:RXRa (NR concentration 270 nM, RXRa partner concentration 90 nM)
# Method in brief: as §1
Sequence,PBM binding z-score [1],PBM binding z-score [2],PBM binding z-score [3],PBM binding z-score [4],PBM binding z-score [5],PBM binding z-score [6],PBM binding z-score [7],PBM binding z-score [8],PBM binding z-score [9],PBM binding z-score [10],PBM binding z-score [11],PBM binding z-score [12],PBM binding z-score [13],PBM binding z-score [14],PBM binding z-score [15],PBM binding z-score [16],PBM binding z-score [17],PBM binding z-score [18],PBM binding z-score [19],PBM binding z-score [20]
TCTCGGAGGACACGAAAGGGCAGAGCTCGACATC,0.131,0.581,-0.282,-0.082,-0.72,0.48,0.29,0.85,1.65,1.2,1.43,0.279,-1.54,-1.04,-0.108,-0.585,0.468,-0.203,2.42,
GATACAGGGTCAGCTTGAGGCCAGAGTATGGAAA,4.2,2.37,-0.58,2.03,-0.747,3.98,2.71,2.81,0.493,1.56,1.23,2,-0.407,-0.636,1.71,-0.346,3.44,-0.0727,3.72,
AATACAGGGTCACTTGGCCAGAGTAGGTACGAAT,6.52,5.13,1.39,4.27,1.54,5.49,5.84,5.4,2.24,4.19,2.55,4.18,1.56,1.27,1.58,0.166,4.1,0.292,4.23,
CGAACTAGGTCAAAGGACAGAGAAAGGCGACGTA,4.22,2.87,-0.0116,1.9,-0.178,5.58,10.3,8.77,8.15,9.91,8.13,8.31,,4.05,1.87,-0.306,2.31,0.114,3.88,1.26
ATATGTAGGTTCGGGTCATTCAGAAAGTAGGGAA,3.32,2.84,1.01,3.38,1.52,4.37,4.22,4.12,1.6,3.34,3.06,4.01,,1.7,2.61,1.57,3.97,1.72,2.5,3.53
TGTCAGAGTTCAAAGGTAACGTAAGTATCCACAC,7.14,6.58,4.05,4.65,1.22,5.88,7.19,6.65,3.88,5.98,0.11,3.16,0.991,1.01,2.95,5.44,7.02,-0.164,4.47,
CGATCTAGGTCAAAGGACAGTGAAAGGCGACGTA,4,2.77,-0.0244,1.53,-0.237,5.27,10.3,8.3,8.39,9.24,7.67,8.1,,1.86,2.2,-0.421,2.13,0.262,3.79,0.913
